Test results published in publication PMC7862700, “An all-to-all approach to the identification of sequence-specific readers for epigenetic DNA modifications on cytosine”.

Tests used:
Assay in all cases: DAPPL (digital affinity profiling via proximity ligation, sequencing); 10 mM Tris-HCl pH 7.5, 50 mM NaCl, 1 mM DTT, 4% glycerol, room temperature, 30 min; GST-TFs on glutathione beads, 16-mer random dsDNA library, 0.1% formaldehyde crosslink after washing; high values mean tight binding
Settings in all cases: protein: recombinant; tags: N-terminal GST; dsDNA, one strand shown
FLI1 = target: T1, FLI1 (Homo sapiens, UniProt Q01543 1-452)
T1 sequence: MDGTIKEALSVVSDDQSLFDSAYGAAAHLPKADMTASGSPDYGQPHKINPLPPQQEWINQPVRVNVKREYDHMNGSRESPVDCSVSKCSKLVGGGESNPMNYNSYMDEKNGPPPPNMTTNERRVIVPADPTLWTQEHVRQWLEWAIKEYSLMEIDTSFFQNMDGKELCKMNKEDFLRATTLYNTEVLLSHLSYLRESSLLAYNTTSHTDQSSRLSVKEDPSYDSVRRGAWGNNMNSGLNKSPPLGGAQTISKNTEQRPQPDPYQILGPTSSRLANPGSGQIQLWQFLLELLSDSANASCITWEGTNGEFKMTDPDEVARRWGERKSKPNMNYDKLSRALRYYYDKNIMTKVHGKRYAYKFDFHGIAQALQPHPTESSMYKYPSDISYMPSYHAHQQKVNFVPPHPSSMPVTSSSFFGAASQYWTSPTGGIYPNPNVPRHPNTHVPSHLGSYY
Outline: (§1)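 Human transcription factors were made in yeast as GST fusions, captured on glutathione beads and barcoded with DNA. With a tag-only sample included, the pool was incubated with 200 nmole of a random double-stranded 16-mer DNA library in Tris/NaCl/DTT/glycerol buffer at room temperature for 30 min, then crosslinked with 0.1% formaldehyde after washing, ligated by proximity, amplified and sequenced. For binding signal, each hexamer's read frequency for a factor is divided by its frequency for the tag-only sample.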

ELK1 = target: T2, ELK1 (Homo sapiens, UniProt P19419 1-428)
T2 sequence: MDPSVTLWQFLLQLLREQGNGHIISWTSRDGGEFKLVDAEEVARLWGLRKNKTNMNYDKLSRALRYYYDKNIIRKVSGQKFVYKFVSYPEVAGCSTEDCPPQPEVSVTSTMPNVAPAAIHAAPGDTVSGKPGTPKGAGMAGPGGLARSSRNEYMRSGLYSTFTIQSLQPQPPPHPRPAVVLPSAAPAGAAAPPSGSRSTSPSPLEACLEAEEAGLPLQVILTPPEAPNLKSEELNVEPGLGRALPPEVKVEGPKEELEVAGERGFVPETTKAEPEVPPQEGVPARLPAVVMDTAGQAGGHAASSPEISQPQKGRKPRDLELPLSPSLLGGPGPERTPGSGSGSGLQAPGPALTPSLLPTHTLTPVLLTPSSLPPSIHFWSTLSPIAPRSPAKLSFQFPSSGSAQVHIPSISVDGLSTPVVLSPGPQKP
Outline: as §1

GABPA = target: T3, GABPA (Homo sapiens, UniProt Q06546 1-454)
T3 sequence: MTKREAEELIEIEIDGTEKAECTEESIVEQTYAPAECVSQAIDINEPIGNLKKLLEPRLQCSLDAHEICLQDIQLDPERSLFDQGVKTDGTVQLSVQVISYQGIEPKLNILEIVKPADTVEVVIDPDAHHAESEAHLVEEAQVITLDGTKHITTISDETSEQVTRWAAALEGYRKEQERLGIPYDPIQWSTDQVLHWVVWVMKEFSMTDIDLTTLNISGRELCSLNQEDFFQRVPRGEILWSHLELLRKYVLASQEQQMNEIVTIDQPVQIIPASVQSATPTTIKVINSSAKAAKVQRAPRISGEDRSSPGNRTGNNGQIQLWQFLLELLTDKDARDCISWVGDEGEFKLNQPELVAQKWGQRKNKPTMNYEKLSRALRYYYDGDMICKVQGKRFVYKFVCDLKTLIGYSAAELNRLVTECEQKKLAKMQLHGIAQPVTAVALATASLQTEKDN
Outline: as §1

ERG = target: T4, ERG (Homo sapiens, UniProt P11308 1-479)
T4 sequence: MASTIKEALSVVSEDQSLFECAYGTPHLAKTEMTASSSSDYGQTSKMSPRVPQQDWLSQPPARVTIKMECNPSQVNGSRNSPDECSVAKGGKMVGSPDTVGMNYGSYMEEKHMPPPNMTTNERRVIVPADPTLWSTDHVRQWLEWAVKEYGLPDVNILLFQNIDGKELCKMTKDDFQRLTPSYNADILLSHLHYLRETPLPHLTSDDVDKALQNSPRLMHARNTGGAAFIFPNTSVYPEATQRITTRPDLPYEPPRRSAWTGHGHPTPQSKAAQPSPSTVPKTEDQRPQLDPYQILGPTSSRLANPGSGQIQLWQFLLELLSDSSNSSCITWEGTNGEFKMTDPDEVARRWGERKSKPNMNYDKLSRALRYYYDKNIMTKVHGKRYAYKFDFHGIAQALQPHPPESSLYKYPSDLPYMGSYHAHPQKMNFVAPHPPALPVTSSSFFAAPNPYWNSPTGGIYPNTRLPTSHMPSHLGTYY
Outline: as §1

ELF1 = ELF1 (Homo sapiens, UniProt P32519 1-619)
Outline: as §1

EHF = target: T5, EHF (Homo sapiens, UniProt Q9NZC4 1-300)
T5 sequence: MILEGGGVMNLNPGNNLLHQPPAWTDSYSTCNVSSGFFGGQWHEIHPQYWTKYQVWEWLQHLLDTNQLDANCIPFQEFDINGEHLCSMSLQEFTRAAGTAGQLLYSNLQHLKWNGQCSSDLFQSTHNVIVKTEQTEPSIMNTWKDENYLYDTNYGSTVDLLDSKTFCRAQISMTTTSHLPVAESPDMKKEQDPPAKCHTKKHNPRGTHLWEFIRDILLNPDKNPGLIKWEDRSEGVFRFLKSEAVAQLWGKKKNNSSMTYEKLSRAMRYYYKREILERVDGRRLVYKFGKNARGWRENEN
Outline: as §1

SPI1 = SPI1 (Homo sapiens, UniProt P17947 1-270)
Outline: as §1

SPIB = SPIB (Homo sapiens, UniProt Q01892 1-262)
Outline: as §1

ELK3 = target: T6, ELK3 (Homo sapiens, UniProt P41970 1-407)
T6 sequence: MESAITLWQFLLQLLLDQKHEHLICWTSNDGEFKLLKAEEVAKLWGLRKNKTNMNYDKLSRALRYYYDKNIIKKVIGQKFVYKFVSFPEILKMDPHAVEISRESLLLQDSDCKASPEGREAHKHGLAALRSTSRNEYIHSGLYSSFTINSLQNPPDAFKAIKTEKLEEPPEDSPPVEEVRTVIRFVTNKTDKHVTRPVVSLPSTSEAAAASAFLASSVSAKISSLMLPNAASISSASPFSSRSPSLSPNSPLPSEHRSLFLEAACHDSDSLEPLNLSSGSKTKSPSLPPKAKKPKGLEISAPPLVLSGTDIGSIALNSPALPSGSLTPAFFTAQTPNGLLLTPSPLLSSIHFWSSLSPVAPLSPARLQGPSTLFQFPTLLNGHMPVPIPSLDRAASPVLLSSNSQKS
Outline: as §1

ELF1, sequence (P32519 whole entry): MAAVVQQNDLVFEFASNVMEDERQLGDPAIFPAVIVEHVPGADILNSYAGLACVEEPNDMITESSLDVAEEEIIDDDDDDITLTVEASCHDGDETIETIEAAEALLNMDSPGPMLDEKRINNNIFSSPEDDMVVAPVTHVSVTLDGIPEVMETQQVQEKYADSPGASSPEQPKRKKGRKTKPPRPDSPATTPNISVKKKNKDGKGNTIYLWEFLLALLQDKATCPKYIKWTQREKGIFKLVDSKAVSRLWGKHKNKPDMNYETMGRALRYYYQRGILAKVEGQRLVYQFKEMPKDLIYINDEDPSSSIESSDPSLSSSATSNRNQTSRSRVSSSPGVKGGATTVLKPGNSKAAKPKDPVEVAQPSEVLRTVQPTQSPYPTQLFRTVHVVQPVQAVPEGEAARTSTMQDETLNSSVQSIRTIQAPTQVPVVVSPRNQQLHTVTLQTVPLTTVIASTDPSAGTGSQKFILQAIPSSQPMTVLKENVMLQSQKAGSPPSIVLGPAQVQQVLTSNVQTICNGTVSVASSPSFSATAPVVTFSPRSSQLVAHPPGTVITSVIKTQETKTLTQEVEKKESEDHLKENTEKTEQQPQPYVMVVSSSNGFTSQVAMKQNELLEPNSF
SPIB, sequence (Q01892 whole entry): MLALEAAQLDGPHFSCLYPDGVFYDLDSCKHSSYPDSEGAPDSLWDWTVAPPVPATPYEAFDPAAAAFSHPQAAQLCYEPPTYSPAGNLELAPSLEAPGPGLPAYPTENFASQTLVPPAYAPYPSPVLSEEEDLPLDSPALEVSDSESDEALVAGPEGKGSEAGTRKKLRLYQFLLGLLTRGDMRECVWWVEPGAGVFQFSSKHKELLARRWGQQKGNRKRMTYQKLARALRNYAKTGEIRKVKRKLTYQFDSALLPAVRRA

Sequence | binding signal (FLI1) | binding signal (ELK1) | binding signal (GABPA) | binding signal (ERG) | binding signal (ELF1) | binding signal (EHF) | binding signal (SPI1) | binding signal (SPIB) | binding signal (ELK3)
AAATAT | 1.24 fold enrichment (6-mer frequency, TF over GST control) | 1.34 fold enrichment (6-mer frequency, TF over GST control) | 1.33 fold enrichment (6-mer frequency, TF over GST control) | 1.34 fold enrichment (6-mer frequency, TF over GST control) | 1.37 fold enrichment (6-mer frequency, TF over GST control) | 1.31 fold enrichment (6-mer frequency, TF over GST control) | 1.32 fold enrichment (6-mer frequency, TF over GST control) | 1.47 fold enrichment (6-mer frequency, TF over GST control) | 1.38 fold enrichment (6-mer frequency, TF over GST control)
CTGTAC | 1.28 fold enrichment (6-mer frequency, TF over GST control) | 1.31 fold enrichment (6-mer frequency, TF over GST control) | 1.23 fold enrichment (6-mer frequency, TF over GST control) | 1.39 fold enrichment (6-mer frequency, TF over GST control) | 1.38 fold enrichment (6-mer frequency, TF over GST control) | 1.33 fold enrichment (6-mer frequency, TF over GST control) | 1.4 fold enrichment (6-mer frequency, TF over GST control) | 1.3 fold enrichment (6-mer frequency, TF over GST control) | 1.24 fold enrichment (6-mer frequency, TF over GST control)
TATGGG | 1.23 fold enrichment (6-mer frequency, TF over GST control) | 1.06 fold enrichment (6-mer frequency, TF over GST control) | 1.25 fold enrichment (6-mer frequency, TF over GST control) | 1.15 fold enrichment (6-mer frequency, TF over GST control) | 1.16 fold enrichment (6-mer frequency, TF over GST control) | 1.37 fold enrichment (6-mer frequency, TF over GST control) | 1.21 fold enrichment (6-mer frequency, TF over GST control) | 1.27 fold enrichment (6-mer frequency, TF over GST control) | 1.18 fold enrichment (6-mer frequency, TF over GST control)
TGGGAT | 1.12 fold enrichment (6-mer frequency, TF over GST control) | 1.17 fold enrichment (6-mer frequency, TF over GST control) | 1.3 fold enrichment (6-mer frequency, TF over GST control) | 1.13 fold enrichment (6-mer frequency, TF over GST control) | 1.25 fold enrichment (6-mer frequency, TF over GST control) | 1.25 fold enrichment (6-mer frequency, TF over GST control) | 1.29 fold enrichment (6-mer frequency, TF over GST control) | 1.24 fold enrichment (6-mer frequency, TF over GST control) | 1.17 fold enrichment (6-mer frequency, TF over GST control)
CGTTTC | 1.76 fold enrichment (6-mer frequency, TF over GST control) | 1.68 fold enrichment (6-mer frequency, TF over GST control) | 1.69 fold enrichment (6-mer frequency, TF over GST control) | 1.98 fold enrichment (6-mer frequency, TF over GST control) | 1.71 fold enrichment (6-mer frequency, TF over GST control) | 1.83 fold enrichment (6-mer frequency, TF over GST control) | 1.79 fold enrichment (6-mer frequency, TF over GST control) | 1.75 fold enrichment (6-mer frequency, TF over GST control) | 1.72 fold enrichment (6-mer frequency, TF over GST control)
TCATCC | 1.4 fold enrichment (6-mer frequency, TF over GST control) | 1.38 fold enrichment (6-mer frequency, TF over GST control) | 1.39 fold enrichment (6-mer frequency, TF over GST control) | 1.36 fold enrichment (6-mer frequency, TF over GST control) | 1.41 fold enrichment (6-mer frequency, TF over GST control) | 1.38 fold enrichment (6-mer frequency, TF over GST control) | 1.34 fold enrichment (6-mer frequency, TF over GST control) | 1.34 fold enrichment (6-mer frequency, TF over GST control) | 1.43 fold enrichment (6-mer frequency, TF over GST control)
TGTTTC | 1.91 fold enrichment (6-mer frequency, TF over GST control) | 1.85 fold enrichment (6-mer frequency, TF over GST control) | 1.59 fold enrichment (6-mer frequency, TF over GST control) | 1.97 fold enrichment (6-mer frequency, TF over GST control) | 1.8 fold enrichment (6-mer frequency, TF over GST control) | 1.79 fold enrichment (6-mer frequency, TF over GST control) | 1.69 fold enrichment (6-mer frequency, TF over GST control) | 1.74 fold enrichment (6-mer frequency, TF over GST control) | 1.61 fold enrichment (6-mer frequency, TF over GST control)
